CHX counter: counter-screen hit for Shiga toxin inhibitors, cycloheximide; cell reporter, cycloheximide protein synthesis inhibition counterscreen; max response, %; 12% of 300,000 active; in the data active = max response mostly above about 13%, no sharp cut-off; inactive = mostly below about 14%; note: read at 38.3 µM for the half of the compounds with a filed dose; 0% is about no effect
Shiga toxin inh: inhibitors of Shiga toxin in Vero cells. 9.2% of 290,000 active. AID 2315. inhibition, % at 38.7 µM. Vero cells, Shiga toxin protein synthesis inhibition reporter; in the data active = inhibition mostly above about 28%, no sharp cut-off; inactive = mostly below about 43%; note: 0% is about no effect
Pf growth 96h: P. falciparum growth inhibition at 96 hour, primary screen for plastid delayed-death inhibitors. P. falciparum luciferase reporter growth, 96 h. Potency, µM (top dose mostly 28.7 µM), for the others: top-dose activity change, negative = inhibition, most hits filed as inhibitors. 6.9% of 320,000 active. AID 504834; note: potency is the fitted concentration of half-maximal effect; % is set by controls: 0 for no effect and ±100 for the full control effect
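P. falciparum expressing integrated firefly luciferase grown in erythrocytes (2% hematocrit, 0.05% parasitemia final) with compounds for 96 hours at 37 C, 5% CO2. Growth inhibition read as loss of luminescence after adding luciferase detection reagent.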
Pf growth 48h: inhibits P. falciparum growth in the first generation, 48 h. P. falciparum luciferase growth in erythrocytes, 48 h. Potency, µM (doses to about 28.7 µM), without a hit: top-dose activity change, negative = inhibition, most hits filed as inhibitors. 5.9% of 310,000 active. AID 504832; note: potency is the fitted concentration of half-maximal effect; % is set by controls: 0 for no effect and ±100 for the full control effect
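Luciferase-expressing parasites in RBCs, 2% Hct / 0.1% parasitemia final; RPMI 1640 + 0.5% Albumax; 37 C, 5% CO2, one generation; luminescence read-out, lower signal = inhibition.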
LmPK inh: blocks Leishmania mexicana pyruvate kinase activity. Q27686. purified LmPK, Kinase-Glo ATP luminescence, 1 h. Potency, µM (titrated, usually from 57.5 µM), without a hit: at the highest dose activity change, negative = inhibition, hits mostly inhibitors. 0.37% of 290,000 active. AID 1721; note: potency is the fitted concentration of half-maximal effect; % is set by controls: 0 for no effect and ±100 for the full control effect
Target sequence (Q27686 whole entry, looked up): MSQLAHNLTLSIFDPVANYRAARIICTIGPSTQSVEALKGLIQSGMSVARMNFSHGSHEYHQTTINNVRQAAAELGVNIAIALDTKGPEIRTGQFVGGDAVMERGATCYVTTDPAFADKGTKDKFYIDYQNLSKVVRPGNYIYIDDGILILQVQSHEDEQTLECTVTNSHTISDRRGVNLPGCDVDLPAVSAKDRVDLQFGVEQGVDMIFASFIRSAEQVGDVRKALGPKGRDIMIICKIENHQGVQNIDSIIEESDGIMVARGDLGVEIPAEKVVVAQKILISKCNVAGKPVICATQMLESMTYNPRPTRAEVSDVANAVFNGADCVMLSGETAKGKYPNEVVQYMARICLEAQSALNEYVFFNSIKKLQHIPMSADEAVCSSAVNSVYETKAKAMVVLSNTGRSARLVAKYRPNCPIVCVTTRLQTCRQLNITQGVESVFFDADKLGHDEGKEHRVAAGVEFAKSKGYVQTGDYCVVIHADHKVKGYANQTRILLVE
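Screened at intermediate enzyme activity to detect both inhibitors and activators: LmPK at 0.1 nM, with a 0.5 nM enzyme column as activation reference. PEP 0.5 mM, ADP 0.1 mM; ATP detected by luminescence after 1 h.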
* marks the source's active call; other numbers are inactive results. The list is not random: actives were taken first. Their share in the collection is about 22%. Unless noted, calls come from the whole dose curve; as a rule, active = well fitted inhibition curve with a large enough effect; inconclusive = small, poorly fitted or top-dose-only effect, or another doubt; inactive = no such curve, though single readings can be large or run the other way.

`CCOc1ccc(S(=O)(=O)NCCC(=O)OCC(=O)N2CC(=O)Nc3ccccc32)cc1` gave CHX counter -1.3, Shiga toxin inh -3.2, Pf growth 96h 12.2%, Pf growth 48h -4.1% and LmPK inh -3.1%.
Screening CC(CC(=O)O)Nc1ccccc1O (stereo not drawn) returned CHX counter -5.6, Shiga toxin inh 6.7, Pf growth 96h -1.0%, Pf growth 48h 7.2% and LmPK inh -5.8%.
`CCc1ccc(N2C(=O)NC(=O)C(CCc3ccncc3)(CCc3ccncc3)C2=O)cc1` gave CHX counter 0.6, Shiga toxin inh 14.4, Pf growth 96h 0.7%, Pf growth 48h inconclusive and LmPK inh -0.3%.
Cn1c(N)c(C(=O)COC(=O)c2ccc([N+](=O)[O-])o2)c(=O)n(C)c1=O was read as CHX counter 5.6, Shiga toxin inh 1.1, Pf growth 96h 1.7%, Pf growth 48h -11.2% and LmPK inh 6.7%.
`Cc1ccc(C(C(=O)NC(C)(C)C)N(Cc2cccs2)C(=O)c2ccc3c(c2)OCCO3)cc1` (stereo not drawn) gave CHX counter 2.8, Shiga toxin inh -8.9, Pf growth 96h -11.8%, Pf growth 48h inconclusive and LmPK inh 0.3%.
Screening O=C(OCc1ccc(F)cc1Cl)c1ccccn1 returned CHX counter 19.7*, Shiga toxin inh 18.5, Pf growth 96h -22.5%, Pf growth 48h 34.8% and LmPK inh inconclusive.
For O=C(O)C1Cc2[nH]cnc2C(c2ccccc2O)N1 (stereo not drawn) the results were CHX counter -6.9, Shiga toxin inh -7.5, Pf growth 96h 62.7%, Pf growth 48h 13.0% and LmPK inh -1.3%.
Screening COc1ccc(/C=C2\SC(=S)N(CCC(=O)Nc3cccc(C(=O)O)c3)C2=O)cc1 returned CHX counter -0.2, Shiga toxin inh 5.2, Pf growth 96h 32.6%, Pf growth 48h 19.7% and LmPK inh -3.4%.
COc1cc(CCC(=O)Nc2cc(C)cc(C)c2)cc(OC)c1OC was read as CHX counter 9.5, Shiga toxin inh -3.6, Pf growth 96h inconclusive, Pf growth 48h inconclusive and LmPK inh 2.5%.
`Fc1ccc(-[n+]2nc(Nc3ccccc3)sc2-c2c(Cl)cccc2Cl)cc1` gave CHX counter -0.9, Shiga toxin inh 10.6, Pf growth 96h inconclusive, Pf growth 48h inconclusive and LmPK inh -2.6%.
Screening C/C(=N/NC(=O)c1ccccn1)c1ccncc1 returned CHX counter 36.0*, Shiga toxin inh 91.7*, Pf growth 96h inconclusive, Pf growth 48h 47.6% and LmPK inh -7.3%.
`COC(=O)C1=C(c2ccccc2OCc2ccccc2)C[C@@H]2CC[C@H]1N2C(=O)NCc1ccc(F)cc1` gave Pf growth 96h inconclusive and Pf growth 48h 9.28µM*.
For CN(C)CCN(C(=O)c1ccc(S(=O)(=O)N(C)c2ccccc2)cc1)c1nc2ccc(Cl)cc2s1 the results were CHX counter 33.5*, Shiga toxin inh 64.3*, Pf growth 96h inconclusive, Pf growth 48h -29.9% and LmPK inh -7.0%.
Cc1cc(C(=O)N2CCN(c3ncccn3)CC2)nn1C was read as CHX counter -3.6, Shiga toxin inh -7.1, Pf growth 96h 0.0%, Pf growth 48h -5.2% and LmPK inh -10.5%.
`COc1ccc(C(=O)N/N=C(\C)CC(=O)Nc2cccc(C(F)(F)F)c2)cc1` gave CHX counter 39.0*, Shiga toxin inh 81.5*, Pf growth 96h -13.0%, Pf growth 48h 0.7% and LmPK inh 7.0%.
For O=C1NC(=O)C(CCc2ccncc2)(Cc2cccc(Cl)c2Cl)C(=O)N1c1ccc(Br)cc1 (stereo not drawn) the results were CHX counter -10.0, Shiga toxin inh -14.7, Pf growth 96h 5.22µM*, Pf growth 48h inconclusive and LmPK inh 3.0%.
`Cc1ccc(CNc2ccc3c(c2)OCO3)c(C)c1` gave CHX counter 43.9*, Shiga toxin inh 90.7*, Pf growth 48h inconclusive and LmPK inh -6.4%.
For COC(=O)C1=C(c2ccccc2OCc2ccccc2)C[C@@H]2CC[C@H]1N2C(=O)NCc1ccc(C(C)(C)C)cc1 the results were Pf growth 96h inconclusive and Pf growth 48h 6.57µM*.
`COc1cc(/C=N/NC(=O)C(=O)Nc2ccccn2)ccc1O` gave CHX counter 17.9, Shiga toxin inh -2.3, Pf growth 96h 28.8%, Pf growth 48h -16.1% and LmPK inh -8.9%.
Screening CC(C)(C)NCC(O)c1cc(Cl)c(N)c(C(F)(F)F)c1 (stereo not drawn) returned Pf growth 96h 8.49µM* and Pf growth 48h 13.5µM*.
`Cc1ccc(-c2ccc(CCC(=O)O)n2-c2cccc(O)c2)cc1` gave CHX counter 40.3*, Shiga toxin inh 120.8*, Pf growth 48h 131.2% and LmPK inh 2.1%.
For NNC(=S)Nc1c(F)cc(F)cc1Br the results were CHX counter 1.9, Shiga toxin inh -6.4, Pf growth 96h inconclusive, Pf growth 48h -29.3% and LmPK inh 1.6%.
Screening Clc1ccc2c(N3CCOCC3)ccnc2c1 returned CHX counter -2.1, Pf growth 96h 11.4%, Pf growth 48h 9.4% and LmPK inh -1.0%.
`COc1ccccc1/C=C/C(=O)N1CCCC1` gave CHX counter 32.7*, Shiga toxin inh 35.8, Pf growth 96h 37.7%, Pf growth 48h 47.9% and LmPK inh -4.6%.
For COc1ccc(NC(=O)C2C3C=CC4(O3)C2C(=O)N(CCN2CCCCC2C)C4C(=O)NC2CCCCC2)cc1 (stereo not drawn) the results were CHX counter -2.6, Shiga toxin inh -6.6, Pf growth 96h inconclusive, Pf growth 48h -3.0% and LmPK inh 10.4%.
`COc1cc(C(=O)Oc2cc(N)n(S(=O)(=O)c3ccc(F)cc3)n2)cc(OC)c1OC` gave CHX counter -4.3, Shiga toxin inh -3.2, Pf growth 96h 4.65µM*, Pf growth 48h 2.5% and LmPK inh 0.2%.
`Cc1nn2c(-c3cccc(NC(=O)c4ccco4)c3)nnc2c2ccccc12` gave CHX counter 22.4*, Shiga toxin inh 0.0, Pf growth 96h 52.8%, Pf growth 48h 9.28µM* and LmPK inh -0.7%.
For COCCNC(=O)C(=O)NCC(c1ccc2c(c1)OCO2)N1CCN(c2ccc(F)cc2)CC1 (stereo not drawn) the results were CHX counter -5.3, Shiga toxin inh -3.1, Pf growth 96h 4.6%, Pf growth 48h inconclusive and LmPK inh -0.4%.
`CCN(CC(=O)Nc1c(F)cccc1F)C(=O)CN1C(=O)NC2(CCCC2)C1=O` gave Pf growth 96h -2.8% and Pf growth 48h 9.1%.
For COc1ccccc1-c1nnc(SCC(=O)Nc2ccc(Cl)cc2Cl)o1 the results were CHX counter -1.0, Shiga toxin inh 9.5, Pf growth 96h 35.0%, Pf growth 48h 6.1% and LmPK inh 0.2%.
`S=c1[nH]cc(-c2ccccc2)[nH]1` gave CHX counter 39.3*, Shiga toxin inh 34.4*, Pf growth 96h inconclusive, Pf growth 48h 49.9% and LmPK inh -3.6%.

Assay outcomes: PubChem, National Center for Advancing Translational Sciences (NCATS)
